# Source: PMC5540273 (PLoS ONE, 2017)
# What was measured:
# AAK1 = settings: concentration: 1 μM, replicates: in singlicate; n = 1
# ABL1-nonphosphorylated = settings: concentration: 1 μM, replicates: in singlicate; n = 1
# ABL1-phosphorylated = settings: concentration: 1 μM, replicates: in singlicate; n = 1
# ABL2 = settings: concentration: 1 μM, replicates: in singlicate; n = 1
# ACVR1B = settings: concentration: 1 μM, replicates: in singlicate; n = 1
# ACVR1 = settings: concentration: 1 μM, replicates: in singlicate; n = 1
# p38-alpha = system: T1, p38-alpha
# T1 construct: gene MAPK14
# VPS34 = system: T2, VPS34
# T2 construct: gene PIK3C3
# p38-beta = system: T3, p38-beta
# T3 construct: gene MAPK11
# 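Wherever %Inh is given: KINOMEscan kinase panel screen.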
# 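Wherever Kd is given: kd values determined as follow-up on hits from a single-replicate KINOMEscan panel screen.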
smiles,measurement,setting,value
CN(C1=C(c2ccccc2)C(=O)NC1=O)c1ccccc1 [SB-334860],Kd,TXK,> 10000 nM
same,%Inh,AAK1,7%
same,%Inh,ABL1-nonphosphorylated,0%
same,%Inh,ABL1-phosphorylated,0%
same,%Inh,ABL2,0%
same,%Inh,ACVR1B,0%
same,%Inh,ACVR1,1%
CCc1nc(-c2cccc(C)c2)c(-c2ccnc(NCc3ccccc3)c2)s1,Kd,p38-alpha,150 nM
same,%Inh,AAK1,10%
same,%Inh,ABL1-nonphosphorylated,35%
same,%Inh,ABL1-phosphorylated,7%
same,%Inh,ABL2,21%
same,%Inh,ACVR1B,0%
same,%Inh,ACVR1,0%
Cc1cccc(Cn2ccn3c(=O)cc(N4CCOCC4)nc23)c1 [GSK2297542],Kd,VPS34,75 nM
same,%Inh,AAK1,15%
same,%Inh,ABL1-nonphosphorylated,7%
same,%Inh,ABL1-phosphorylated,0%
same,%Inh,ABL2,13%
same,%Inh,ACVR1B,0%
same,%Inh,ACVR1,0%
NS(=O)(=O)CCc1cccc(Nc2nccc(-c3c(-c4cccc(NC(=O)c5c(F)cccc5F)c4)nn4ccccc34)n2)c1 [GSK336735],%Inh,AAK1,0%
same,%Inh,ABL1-nonphosphorylated,95.3%
same,%Inh,ABL1-phosphorylated,16%
same,%Inh,ABL2,78%
same,%Inh,ACVR1B,7%
same,%Inh,ACVR1,0%
O=C1Cc2cc(Nc3nc(NCc4cccc(S(=O)(=O)C(F)(F)F)c4)ncc3C(F)(F)F)ccc2N1,%Inh,AAK1,8%
same,%Inh,ABL1-nonphosphorylated,0%
same,%Inh,ABL1-phosphorylated,0%
same,%Inh,ABL2,0%
same,%Inh,ACVR1B,0%
same,%Inh,ACVR1,3%
Cc1cn2c(=O)cc(N3CCOCC3)nc2n1Cc1cccc(Cl)c1Cl [GSK2334006],Kd,VPS34,2.2 nM
same,%Inh,AAK1,14%
same,%Inh,ABL1-nonphosphorylated,73%
same,%Inh,ABL1-phosphorylated,63%
same,%Inh,ABL2,41%
same,%Inh,ACVR1B,9%
same,%Inh,ACVR1,18%
COc1cc2c(cc1OC[C@@H](O)CO)ncc1c3ccc(C#N)cc3[nH]c21,%Inh,AAK1,78%
same,%Inh,ABL1-nonphosphorylated,49%
same,%Inh,ABL1-phosphorylated,21%
same,%Inh,ABL2,0%
same,%Inh,ACVR1B,0%
same,%Inh,ACVR1,0%
CCn1cnc2c(N)ncnc21 [GW345098],Kd,TRPM6,240 nM
same,%Inh,AAK1,0%
same,%Inh,ABL1-nonphosphorylated,33%
same,%Inh,ABL1-phosphorylated,35%
same,%Inh,ABL2,12%
same,%Inh,ACVR1B,0%
same,%Inh,ACVR1,7%
NS(=O)(=O)c1cccc(-c2ccc3nccc(-c4cccc(S(N)(=O)=O)c4)c3c2)c1 [GW867253],Kd,ULK2,> 10000 nM
same,%Inh,AAK1,27%
same,%Inh,ABL1-nonphosphorylated,36%
same,%Inh,ABL1-phosphorylated,15%
same,%Inh,ABL2,0%
same,%Inh,ACVR1B,0%
same,%Inh,ACVR1,0%
COCCNC(=O)c1ccc(-c2cc(C(=O)NC3CC3)cc(F)c2C)cc1 [GW868318],Kd,p38-alpha,7.3 nM
same,Kd,p38-beta,88 nM
same,%Inh,AAK1,0%
same,%Inh,ABL1-nonphosphorylated,43%
same,%Inh,ABL1-phosphorylated,28%
same,%Inh,ABL2,12%
same,%Inh,ACVR1B,17%
same,%Inh,ACVR1,7%
Cc1ccc(C(=O)NCC(N)=O)cc1-n1c(C)cc(OCc2ccc(F)cc2F)c(Br)c1=O,Kd,p38-alpha,0.23 nM
same,Kd,p38-beta,10 nM
same,%Inh,AAK1,0%
same,%Inh,ABL1-nonphosphorylated,57%
same,%Inh,ABL1-phosphorylated,33%
same,%Inh,ABL2,27%
same,%Inh,ACVR1B,11%
same,%Inh,ACVR1,11%
CN(C(=O)c1ccc(-c2cc(-c3c[nH]nc3-c3ccccn3)ccn2)cc1)C1CCOCC1 [GW810083],Kd,VRK2,> 10000 nM
same,%Inh,AAK1,0%
same,%Inh,ABL1-nonphosphorylated,57%
same,%Inh,ABL1-phosphorylated,0%
same,%Inh,ABL2,0%
same,%Inh,ACVR1B,52%
same,%Inh,ACVR1,0%
c1ccc(-c2cc(-c3c[nH]nc3-c3ccccn3)ccn2)cc1 [GW576604],Kd,TNNI3K,> 10000 nM
same,%Inh,AAK1,23%
same,%Inh,ABL1-nonphosphorylated,0%
same,%Inh,ABL1-phosphorylated,0%
same,%Inh,ABL2,0%
same,%Inh,ACVR1B,37%
same,%Inh,ACVR1,0%
c1ccc(-c2n[nH]cc2-c2ccnc3ccccc23)nc1 [GW271431],Kd,TGFBR1,110 nM
same,%Inh,AAK1,16%
same,%Inh,ABL1-nonphosphorylated,14%
same,%Inh,ABL1-phosphorylated,1%
same,%Inh,ABL2,16%
same,%Inh,ACVR1B,79%
same,%Inh,ACVR1,46%
O=C(NCCNc1ccnc(Nc2ccc(F)cc2)n1)Nc1ccccc1F [GSK1379880],%Inh,AAK1,0%
same,%Inh,ABL1-nonphosphorylated,0%
same,%Inh,ABL1-phosphorylated,0%
same,%Inh,ABL2,24%
same,%Inh,ACVR1B,0%
same,%Inh,ACVR1,0%
N#Cc1c(N2CCOCC2)sc(-c2ccn[nH]2)c1-c1ccc(Cl)cc1,Kd,VPS34,58 nM
same,%Inh,AAK1,70%
same,%Inh,ABL1-nonphosphorylated,42%
same,%Inh,ABL1-phosphorylated,0%
same,%Inh,ABL2,9%
same,%Inh,ACVR1B,15%
same,%Inh,ACVR1,0%
O=C1NC(=O)C(N2CCc3ccccc32)=C1c1cccc(Cl)c1 [SB-408010],Kd,WNK4,> 10000 nM
same,%Inh,AAK1,2%
same,%Inh,ABL1-nonphosphorylated,33%
same,%Inh,ABL1-phosphorylated,0%
same,%Inh,ABL2,10%
same,%Inh,ACVR1B,14%
same,%Inh,ACVR1,0%
